Results filed as inconclusive are left out. Values without a mark were called inactive. Calls of active or inactive are those of the source. Calls follow the shape of the dose curve; as a rule, active = well fitted activation curve with a large enough effect in the repeat runs; inconclusive = weak or mixed curves; inactive = no such curve, though single readings can be large or run the other way.
Molecular target: Nuclear receptor subfamily 1 group I member 3 (Homo sapiens) (UniProt Q14994)
Test: qHTS assay to identify small molecule agonists of the constitutive androstane receptor (CAR) signaling pathway (AID 1224839); also: nearly all actives have a fitted effect of over 15% in size;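 as to activation: HepG2 cells stably carrying human CAR and a CYP2B6 luciferase reporter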
Settings: HepG2 hCAR CYP2B6-luciferase, agonist mode, 24 h; series mostly up to 92.4 µM; activation: at the top concentration
Text: National Center for Advancing Translational Sciences [NCATS] NIH Chemical Genomics Center [NCGC] U.S. Environmental Protection Agency [EPA] National Institutes of Environmental Health Sciences [NIEHS] National Toxicology Program [NTP] Assay overview: The constitutive androstane receptor (CAR) is a nuclear receptor which regulates multiple drug metabolizing enzymes (DMEs) and transporters. Activating CAR will generally increase the transcription and subsequent translation of CYP2B6 and CYP3A4. These two DMEs represent about 50% of the drug metabolizing potential in the body. […] Recently, there have also been studies performed indicating CARs role in energy metabolism and cancer therapy. Therefore, inducing CARs activity could have a potential effect on diabetes and cancer. Identifying environmental toxins and compounds which modulate CAR, through the use of the Tox21 10K compound collection, will be an important step in determining the toxicity and potential therapeutic effects these factors will have on the human body.
Assay Protocol Summary: A double-stable (hCAR and CYP2B6-2.2kb) transfected cell line, derived from human hepatoma (HepG2) cells, was utilized for the duration of the quantitative high-throughput screens. The HepG2-CYP2B6-hCAR cells suspended in DMEM culture medium supplemented with 10% FBS, 5 ug/mL blasticidin, 0.5 mg/mL geneticin, 100 U/mL penicillin and 100 ug/mL streptomycin were dispensed at 2500 cells/4 uL/well in 1536-well white solid bottom plates using a Multidrop Combi. After the assay plates were incubated at 37 C/5% CO2 for 4 hrs, 23 nL of compounds at 15 concentrations (from 5-48 columns) or positive control (from 1 to 4 columns) were transferred to the assay plates using a Pintool station. One uL of PK11195, was added using a Flying Reagent Dispenser to generate a final concentration of 0.75 uM PK11195 inside each well. After a 24 hr incubation period at 37 C/5% CO2, four uL of ONE-Glo reagent was added into the assay plates using a Flying Reagent Dispenser. After a 30 min incubation period at room temperature, the luminescence intensity in the assay plates was measured using a ViewLux plate reader.
% is scaled to controls: 0 for no effect and ±100 for the full control effect; potency is read from the fitted curve at half-maximal effect.

Sequence of Nuclear receptor subfamily 1 group I member 3 (Homo sapiens) (Q14994 whole entry, looked up): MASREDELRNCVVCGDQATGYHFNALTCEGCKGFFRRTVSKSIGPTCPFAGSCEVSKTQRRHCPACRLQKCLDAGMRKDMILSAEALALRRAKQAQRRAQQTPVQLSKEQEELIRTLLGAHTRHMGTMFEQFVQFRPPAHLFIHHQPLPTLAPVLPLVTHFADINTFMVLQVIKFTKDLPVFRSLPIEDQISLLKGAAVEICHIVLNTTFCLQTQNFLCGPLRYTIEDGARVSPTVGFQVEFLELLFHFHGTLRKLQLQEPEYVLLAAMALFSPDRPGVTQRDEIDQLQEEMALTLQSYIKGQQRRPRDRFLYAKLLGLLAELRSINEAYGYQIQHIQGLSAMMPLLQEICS

Row | Structure (SMILES) | activation | Potency
1 | Cc1cccc(C(=O)O)c1[N+](=O)[O-] | 4.27% | –
2 | C1=C\CC/C=C\CC/1 | -1.43% | –
3 | Cc1ccc2c(c1)c1c3n2CCNC3CCC1 (stereo not given) | -9.78% [at 42.5 µM] | –
4 | CCOC(=O)CCCCCCCCC(=O)OCC | 1.13% | –
5 | CC(C)COC(=O)CC(C(=O)OCC(C)C)S(=O)(=O)O (stereo not given) | -3.47% | –
6 | CC(C)(c1ccc(Oc2ccc3c(c2)C(=O)OC3=O)cc1)c1ccc(Oc2ccc3c(c2)C(=O)OC3=O)cc1 | 3.26% | –
7 | COc1cc([N+](=O)[O-])ccc1N | 0.928% | –
8 | COc1cc2c(Nc3ccc(Br)cc3F)ncnc2cc1OCC1CCN(C)CC1 | -3.51% [at 42.5 µM] | –
9 | CCCCC(CC)CNC(=O)CC(C)OC(=O)CCC(=O)O (stereo not given) | 0.305% [at 42.5 µM] | –
10 | CC(C)(CO)[C@@H](O)C(=O)NCCCO | -2.79% [at 42.5 µM] | –
11 | Nc1ccc(C(=O)OCC(O)CO)cc1 (stereo not given) | 2.29% [at 42.5 µM] | –
12 | Nc1c(NC/C=C\COc2cc(CN3CCCCC3)ccn2)c(=O)c1=O | 4% [at 19 µM] | –
13 | Nc1nc(=O)n([C@@H]2O[C@H](CO)[C@@H](O)[C@@H]2F)cc1I | -2.67% [at 42.5 µM] | –
14 | CCCCCC1CCCC(=O)O1 (stereo not given) | -0.379% | –
15 | C[Si]1(C)N[Si](C)(C)N[Si](C)(C)N1 | -0.459% | –
16 | CCCCCCCCCOCC1CO1 (stereo not given) | 10.2% | –
17 | C[C@@H]1C[C@H]2[C@@H]3C[C@H](F)C4=CC(=O)C=C[C@]4(C)[C@@]3(F)[C@@H](O)C[C@]2(C)[C@@]1(O)C(=O)CO | -1.63% [at 42.5 µM] | –
18 | Cc1cccc(NC(=S)N(C)C)c1 | -2.18% | –
19 | CCCCCCCCCCCCC1CO1 (stereo not given) | -2.43% | –
20 | F[Si-2](F)(F)(F)(F)F | -7.65% | –

Row | Structure (SMILES) | activation | Potency
21 | NS(=O)(=O)c1cc2c(cc1Cl)NC(C(Cl)Cl)NS2(=O)=O (stereo not given) | 0.0726% [at 42.5 µM] | –
22 | C=CCOC(=O)c1ccc(C(=O)OCC=C)c(C(=O)OCC=C)c1 | 2.94% | –
23 | COc1ccc(N=Nc2cc(C)c(N=Nc3ccc(S(=O)(=O)O)cc3)cc2OC)cc1 | -0.33% | –
24 | C=C(C)C(=O)OC | 0.0333% | –
25 | O=S1(=O)CCCC1 | -2.29% | –
26 | FC(F)(F)/C(=N\OCC1OCCO1)c1ccc(Cl)cc1 | 1.4% | –
27 | O=C(O)c1ccccc1C(=O)Nc1ccc(S(=O)(=O)Nc2nccs2)cc1 | -3.08% [at 42.5 µM] | –
28 | CCC(=O)OCCC(C)CCC=C(C)C (stereo not given) | 2.69% | –
29 | Cc1ccccc1C(=O)N1CC/C(=N\OS(=O)(=O)O)c2ccc(Cl)cc21 | 1.94% [at 42.5 µM] | –
30 | CCCCOC(=O)C(=O)OCCCC | -3.55% | –
31 | Nc1cc(Cl)cc(S(=O)(=O)O)c1O | 4.88% | –
32 | O=C(/C=C/c1ccccc1)NCCO | 1.84% [at 42.5 µM] | –
33 | O=C1c2ccccc2-c2ccccc21 | 9.48% | –
34 | CCN(Cc1cccc(S(=O)(=O)O)c1)c1ccccc1 | -0.326% | –
35 | CC(=O)OCC(=O)[C@@]1(O)[C@H](OC(C)=O)C[C@H]2[C@@H]3CCC4=CC(=O)C=C[C@]4(C)[C@@]3(F)[C@@H](O)C[C@@]21C | 1.2% [at 42.5 µM] | –
36 | CCCCOC(=O)[C@@H](C)Oc1ccc(Oc2ccc(C(F)(F)F)cn2)cc1 | 9.72% | –
37 | CC(=O)c1ccc(OCC(=O)N2CCCCC2)cc1 | – | 18.8 µM (active)
38 | NS(=O)(=O)c1cc2c(cc1Cl)NC(CC1CCCC1)NS2(=O)=O (stereo not given) | 0.321% [at 42.5 µM] | –
39 | CC(=O)c1ccc2c(c1)CCCC2 | 3.69% | –
40 | CC(C)C(=O)Nc1cccc(C(F)(F)F)c1 | 7.87% [at 42.5 µM] | –

— PubChem BioAssay (Tox21)
